Screening results from PubChem.
An excerpt weighted towards active compounds, which were near 32% of everything screened.
PostGolgi ctrl – yeast control strain growth, post-Golgi counter-screen | AID 738 | 5% of 98,000 active | inhibition, % at 10 µM | efflux-deficient yeast background strain, growth absorbance A615, 16 h
PostGolgi yeast – growth inhibition of a yeast mutant, post-Golgi transport screen; inhibition, % at 10 µM; post-Golgi transport phenotypic cell assay; 0.9% of 98,000 active;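 note: yeast cells grown in 1536-well plates; yeast grown about 18 h at 30C before absorbance read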
CYP2C9 inhib – inhibitors of human CYP2C9. P11712. CYP2C9 Supersomes, luciferin-H conversion, luminescence. inhibition, % at 5 µM. 20% of 96,000 active;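 active = blocking of liver enzyme CYP2C9 beyond about 50% at 5 µM, limit read from the data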
CYP2C19 act – cytochrome P450 2C19 (human) activation | activation factor at 5 µM | P33261 | 96,000 tested, under 10 active | recombinant CYP2C19, luciferin-H EGE luminescence; active compounds read high; 0 = fully inhibited enzyme, 1 = untreated enzyme;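 active = activation factor of at least 2 at 5 µM in the primary screen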;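 note: 0 = wells with 2.5 mM tranylcypromine and 1 = vehicle-only wells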
Target sequence (P33261 whole entry, looked up): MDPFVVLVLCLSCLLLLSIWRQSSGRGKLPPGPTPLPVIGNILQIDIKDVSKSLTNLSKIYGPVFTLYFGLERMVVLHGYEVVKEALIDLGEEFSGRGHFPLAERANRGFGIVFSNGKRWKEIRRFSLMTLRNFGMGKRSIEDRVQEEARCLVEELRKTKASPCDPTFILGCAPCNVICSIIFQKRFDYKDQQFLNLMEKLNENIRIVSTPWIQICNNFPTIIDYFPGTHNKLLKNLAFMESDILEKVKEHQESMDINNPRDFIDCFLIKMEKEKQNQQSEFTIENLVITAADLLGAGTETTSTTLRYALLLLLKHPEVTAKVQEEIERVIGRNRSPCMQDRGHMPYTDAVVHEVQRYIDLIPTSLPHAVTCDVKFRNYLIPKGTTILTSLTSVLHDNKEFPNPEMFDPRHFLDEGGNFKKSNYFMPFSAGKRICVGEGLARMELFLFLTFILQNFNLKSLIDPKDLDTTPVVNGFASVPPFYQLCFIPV
CYP2C19 inhib – human CYP2C19 inhibition | inhibition, % at 5 µM | P33261 | 21% of 96,000 active | CYP2C19 Supersomes, luciferin-H EGE luminescence, 30 min;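 active = CYP2C19 inhibition above a set limit at 5 µM in the primary screen, cut at about 50% in these data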;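 note: plate controls were negative control wells for no effect and 2.5 mM tranylcypromine positive control for full effect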
CYP2C9 activ – CYP2C9 (human) activation | recombinant CYP2C9, luciferin-H conversion, luminescence; active compounds read high; factor 1 = untreated enzyme, 0 = blocked | P11712 | AID 1024 | activation factor at 5 µM | 1.4% of 96,000 active;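 active = activation factor of 2 or more for CYP2C9 at a 5 µM dose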;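 note: 0 = sulfaphenazole-blocked wells and 1 = vehicle-only wells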
* hit, by the source's call; x = no result given. Cut-off read from the data, not from the text of the source, unless noted: active = inhibition above about 30%; inactive = the rest.

SMILES	PostGolgi ctrl	PostGolgi yeast	CYP2C9 inhib	CYP2C19 act	CYP2C19 inhib	CYP2C9 activ
c1coc(CNc2c3c(nc4ccccc24)CCC3)c1	3	0	-4	1.1	-6	1
Cc1cccc2cc(CN(Cc3ccc(F)cc3)C(=O)N(C)C)c3nnnn3c12	32*	12	39	0.7	30	0.6
O=C1CC(c2ccccc2F)c2cc3c(cc2N1)CCC3 (stereo unspecified)	30	4	25	0.9	11	0.7
O=C(CN(c1ccc(F)cc1)S(=O)(=O)c1ccc2c(c1)OCCO2)NCc1ccccn1	22	9	64*	0	95*	0.4
CCOC(=O)N1CCN(S(=O)(=O)c2ccc(OCC)c(C)c2)CC1	16	-3	-66	0	96*	1.7
Cc1c(C(=O)NCCc2ccccc2)oc2ccc(S(=O)(=O)N3CCOCC3)cc12	0	1	45	0.7	27	0.6
Cc1ccc(-c2cc(NC(=O)CCl)n(-c3ccccc3)n2)cc1	20	1	75*	0	96*	0.3
O=C(NC(NCc1ccccc1)C(Cl)(Cl)Cl)c1cccnc1 (stereo unspecified)	6	-1	16	0.6	43	0.8
CC1CCCC(NC(=O)CCn2c(=O)oc3ccccc32)C1C (stereo unspecified)	8	-2	-101	0.6	43	2*
N#CCCN(Cc1cccnc1)C(=O)Nc1ccc(Cl)c(Cl)c1	4	4	64*	0.1	92*	0.4
CCOC(=O)c1ccccc1OCc1cc(/C=N/n2cnnc2)ccc1OC	16	-14	71*	0.4	61*	0.3
COc1ccc(-c2nnn(CC(=O)N(C3CCCCC3)C(C)C(=O)NC3CCCC3)n2)cc1OC (stereo unspecified)	7	-12	68*	0.2	83*	0.3
Cc1ccc2c(c1)N(CC(=O)NCc1cccs1)C(=O)CO2	1	-1	-18	0.3	68*	1.2
O=C(CCc1ccc(S(=O)(=O)NCCc2ccccc2)cc1)Nc1ccc2c(c1)OCO2	-3	-8	84*	0.1	90*	0.2
Cc1c(NC(=O)c2cnn3c2NC(c2ccco2)CC3C(F)(F)F)c(=O)n(-c2ccccc2)n1C (stereo unspecified)	5	3	18	1.1	-12	0.8
C=CCn1c(SC(C)CC)nc(O)cc1=O (stereo unspecified)	0	-1	26	0	98*	0.7
Cc1ccc(/C(COc2ccccc2O)=N\O)cc1	6	3	41	0.2	76*	0.6
O=C(c1cc2sccc2n1Cc1ccccc1)N1CCc2ccccc21	30	3	63*	0.9	13	0.4
CSc1cccc(NC(=O)CN(c2cccc(C)c2)S(C)(=O)=O)c1	13	-12	62*	0.3	72*	0.4
Cc1cccc(-c2noc(CCc3ccccc3)n2)c1	-1	-2	-17	1.1	-14	1.2
CCOc1ccccc1-n1c(SCC(=O)Nc2ccc(CC)cc2)nc2n[nH]c(C)c2c1=N	2	-7	14	0.8	23	0.9
Cn1cccc1CNC(=O)Nc1ccccc1	14	20	37	0.2	75*	0.6
CN(CCNC(=O)c1cn(C)c2ccc(S(=O)(=O)N3CCCC3)cc2c1=O)CCc1ccccc1	15	14	18	1.1	-5	0.8
CCn1c(COc2cccc(OC)c2)nnc1SCC(=O)Nc1cc(OC)ccc1OC	-4	-13	-13	0.5	47	1.1
CCOc1ccccc1NC(=O)C1CCCN(S(=O)(=O)c2ccc(OC)c(C)c2)C1 (stereo unspecified)	31*	0	5	0.1	93*	0.9
SMILES	PostGolgi ctrl	PostGolgi yeast	CYP2C9 inhib	CYP2C19 act	CYP2C19 inhib	CYP2C9 activ
COc1ccc(N2CCN(C(c3cccs3)c3nnnn3C3CCCC3)CC2)cc1 (stereo unspecified)	78*	13	64*	0.7	29	0.4
COc1ccc(NC(=O)c2ccc(Br)o2)c([N+](=O)[O-])c1	0	-3	-6	0.9	5	1.1
O=C(CSc1ncn[nH]1)NCCCc1ccccc1	9	23	5	0.4	57*	1
Cc1cc(Cl)ccc1N=Cc1c(O)n(C)c(=O)n(C)c1=O	x	x	1	1	-4	1
CN1CCN(S(=O)(=O)c2ccc(N(C)CC(=O)Nc3ccc(F)cc3)nc2)CC1	14	5	x	x	x	x
CN(C)S(=O)(=O)c1ccc(S(=O)(=O)N(CC(=O)Nc2ccccc2)CC2CCCO2)cc1 (stereo unspecified)	-3	-2	90*	0.8	21	0.1
CCOC(=O)c1nn(-c2ccc(Cl)cc2)c2nc(Nc3ccccc3)cc(=O)n12	8	-1	33	1.1	-8	0.7
COc1ccnc(Nc2ccc(C)c(C)c2)c1C#N	1	-1	0	1.1	-14	1
CCOc1cc(S(=O)(=O)Nc2ccccc2CC)ccc1Cl	59*	11	-85	0.2	82*	1.8
CC(C)c1ccccc1OCCNS(C)(=O)=O	12	-23	-16	0.5	51*	1.2
C/C=C/Cn1c(N(C)Cc2ccccc2)nc2c1c(=O)[nH]c(=O)n2C	8	-1	9	1.1	-9	0.9
Cn1c2c(c(=O)n(C)c1=O)C(CC(=O)Nc1ccccc1)C(=O)N2 (stereo unspecified)	8	3	26	0.6	40	0.7
Cc1ccc(C(C(=O)NCc2ccco2)N(CCc2ccccc2)C(=O)Cn2nnc3ccccc32)o1 (stereo unspecified)	-6	-3	11	0.9	14	0.9
COc1cccc(C2CC(c3c(Cl)cccc3Cl)n3nc(N)nc3N2)c1 (stereo unspecified)	-3	17	9	0.8	19	0.9
COc1ccc(N2C(=O)C(Cl)=C(N3CCCC(C)C3)C2=O)cc1 (stereo unspecified)	-7	-5	85*	0.2	84*	0.2
COc1ccc(NC(=O)C2CCN(Cc3cnn(-c4ccccc4)c3-n3cccc3)CC2)cc1OC	1	12	41	0.9	8	0.6
CCOC(=O)Cn1c(N2CCCCCC2)nc2c1c(=O)[nH]c(=O)n2C	-6	6	5	1	-1	0.9
Cc1nc2ccccc2c2nc(NC(=O)Cc3ccccc3)nn12	12	6	8	0.8	21	0.9
CCCCNC(=S)NNC(=O)c1sccc1C	7	8	12	0.1	88*	0.9
COCCOC(=O)c1c(C)n(C)c2ccc(OC(=O)C3CC3)cc12	7	-1	30	0.8	25	0.7
CCOC(=O)N1CCC(c2cc(=O)n3[nH]ccc3n2)CC1	11	-6	59*	1	-4	0.4
CCOC(=O)c1ccc(N2Cc3cc(C)c(C)cc3C2)cc1O	x	x	-15	1.1	-14	1.1
Cc1ccc(-c2nnc(SCC(=O)N3CCCC3)o2)cc1C	4	18	-71	0.5	53*	1.7
